# Measurements: PubChem BioAssay (EPA / NIEHS)
# Values joined by “and” are separate entries in the source; they are usually repeats but may differ in a detail not shown here. Equal values may be shown once. Inconclusive results are not listed. Active and inactive are the calls of the source. How the source made its calls, unless noted: active means hit-call score of the fitted dose curve at least 0.9, where 1 is the maximum; inconclusive means response in the unintended direction; inactive means score below 0.9.
# Legend:
# [1] = CCTE_Deisenroth_5AR_NBTE_donor: CCTE's 5alpha-reductase NanoBRET Target Engagement Assay […], Deisenroth Lab (AID 2284319; active means hit-call score of the fitted dose curve at least 0.9, where 1 is the maximum; inactive means score below 0.9); settings: actives raise or lower the signal
# Method in brief: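 HEK293T cells transiently expressing SRD5A2-NanoLuc, exposed 5 h to chemicals (8 points, 10 nM - 29.9 uM), with testosterone tracer for the final 2 h. Donor luminescence at 460 nm read after Nano-Glo substrate plus extracellular NanoLuc inhibitor; bidirectional fit versus DMSO.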
# [2] = CCTE_Deisenroth_5AR_NBTE_acceptor: CCTE's 5alpha-reductase NanoBRET Target Engagement Assay - Autofluorescence Screen, Deisenroth Lab (AID 2284321; active means hit-call score of the fitted dose curve at least 0.9, where 1 is the maximum; inactive means score below 0.9;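 further: compound fluorescence in the acceptor channel under 460 nm excitation flags autofluorescence artifacts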); settings: actives raise or lower the signal
# Experimental: CCTE_Deisenroth_5AR NBTE (5alpha-reductase NanoBRET Target Engagement Assay) is a cell-based, single-readout assay that uses HEK293T, a human kidney cell line, with measurements taken at 5 hours after chemical dosing in a 384 well plate. This assay includes a primary and secondary screen as well as an autofluorscence screen.CCTE_Deisenroth_5AR NBTE_acceptor is one of four assay components measured from the CCTE_Deisenroth_5AR NBTE assay. It is designed to make measurements of resonant fluorescence generated by bioluminescent energy transfer to a target fluorophore, as detected by fluorescence intensity emission signals using spectrometry technology.Data from the assay component CCTE_Deisenroth_5AR NBTE_acceptor was analyzed into 1 assay endpoint. This assay endpoint, CCTE_Deisenroth_5AR NBTE_acceptor, was analyzed with bidirectional fitting relative to DMSO as the negative control and baseline of activity. Using a type of inducible reporter, gain or loss-of-signal activity can be used to understand changes in the acceptor fluorescence as related to 5alpha-reductase catalytic function. Furthermore, this assay endpoint can be referred to as a secondary readout, because this assay has produced multiple assay endpoints where this one serves an artifact detection function.
# Chemicals from the blinded ToxCast library were diluted 1000-fold in DMSO to an assumed nominal concentration of 100 uM. Samples were scanned in three independent runs (n=3) on a multi-mode plate reader at a fixed excitation wavelength of 460 nm with emission filter set at […]. For reference, tracer was included at DMSO-solubilized concentrations of 100 uM (the top tested concentration for each test chemical) and 600 nM (the final working concentration of the tracer probe).
# [3] = system: SRD5A2 (gene 6716); assay: CCTE_Deisenroth_5AR_NBTE_ratio: CCTE's 5alpha-reductase NanoBRET Target Engagement Assay - Ratio, Deisenroth Lab (AID 2284322; active means hit-call score of the fitted dose curve at least 0.9, where 1 is the maximum; inactive means score below 0.9); settings: actives raise or lower the signal
# Method in brief: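 Reverse-transfect HEK293T with pNLF1-C-SRD5A2, express 20 h. Pre-incubate cells with chemical 3 h (8-point series, 10 nM - 29.9 uM, duplicate). Add testosterone tracer, 2 h more. Add substrate/inhibitor, read donor and acceptor emission.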
# [4] = IUF_NPC1_cytotoxicity_72hr: Cytotoxicity Assessment at 72 hours in the Leibniz Research Institute for Environmental Medicine (IUF) Neural Progenitor Cell Proliferation Assay (NPC1) (AID 2284332);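 further: rising LDH signal means more cytotoxicity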
# Method in brief: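 Single human fetal cortex neural progenitor spheres (GW 16-19, 0.25-0.35 mm) in EGF/FGF proliferation medium were exposed to compound for 72 h at 37C without renewal. Medium LDH release was read as resorufin fluorescence and fitted as gain-of-signal.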
# [5] = TAMU_PeakParms_SingleDonor1434_Asystole: Texas A&M University (TAMU) 1.5-hr Human Induced Pluripotent Stem Cell (iPSC)-derived Cardiomyocytes Calcium (Ca+2) Flux Assay for Cardiotoxicity: Asystole (quiescence of beating) (AID 2284328)
# Method in brief: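 Donor 1434 iPSC-cardiomyocytes exposed 90 min at 37C, 5% CO2, to 0.2, 1, 10 and 100 uM in 0.5% DMSO. Ca2+ dye fluorescence gave average peak frequency; POD is EC95, a 95% beat-rate drop versus controls.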
# [6] = VALA_MIGHUV1_ScratchOnly_WoundArea: VALA Sciences human Umbilical Vein Endothelial Cell Migration (MIGHUV) Assay, Area of Scratch Wound Inhibited Recovery (AID 2284336)
# Method in brief: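 HUVEC monolayers (9000 cells/well) were scratched after 24 h, dosed within 30 min (six concentrations, triplicate, 0.1% DMSO), allowed 24 h recovery, then fixed. Hoechst-stained nuclei in the wound imaged; cytochalasin D as reference.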
# [7] = VALA_TUBHUV_Agonist_TubuleLength: VALA Sciences human Umbilical Vein Endothelial Tubule Formation (TUBHUV) Agonism Assay (AID 2284337)
# Experimental: VALA_TUBHUV_Agonist is a cell-based, multiplexed assay that uses human umbilical vein endothelial cells (HUVEC). Measurements were taken 72 hours after chemical dosing in a 96-well plate.VALA_TUBHUV_Agonist_TubuleLength is the one of two assay components measured from the VALA_TUBHUV_Agonist assay. It is designed to make measurements of tubulogenesis, a form of morphology reporter, as detected with fluorescence intensity signals by HCS Fluorescent Imaging technology. This VALA_TUBHUV1 assay was designed to detect chemical activation of tubulogenesis, i.e. agonism.Data from the assay component VALA_TUBHUV_Agonist_TubuleLength was analyzed at the endpoint, VALA_TUBHUV_Agonist_TubuleLength, in the positive analysis fitting direction relative to DMSO as the negative control and baseline of activity. Using a type of morphology reporter, gain-of-signal activity can be used to understand developmental effects. To generalize the intended target to other relatable targets, this assay endpoint is annotated to the neurodevelopment intended target family, where the subfamily is tubulogenesis.
# […]
# [8] = VALA_TUBIPS_Antagonist_CellCount: Viability Assessment in the VALA Sciences human iPS-derived Endothelial Tubule Formation (TUBIPS) Antagonism Assay (AID 2284335)
# Experimental: VALA_TUBIPS_Agonist is a cell-based, multiplexed assay that uses human iPS-derived endothelial cells (iPSC). Measurements were taken 72 hours after chemical dosing in a 96-well plate.VALA_TUBIPS_Antagonist_CellCount is the one of two assay components measured from the VALA_TUBIPS_Antagonist assay. It is designed to make measurements of viability, a form of viability reporter, as detected with fluorescence intensity signals by HCS Fluorescent Imaging technology. Data from the assay component VALA_TUBIPS_Antagonist_CellCount was analyzed at the endpoint, VALA_TUBIPS_Antagonist_CellCount, in the positive analysis fitting direction relative to DMSO as the negative control and baseline of activity. Using a type of viability reporter, loss-of-signal activity can be used to understand viability. To generalize the intended target to other relatable targets, this assay endpoint is annotated to the cell cycle intended target family, where the subfamily is cell count.
# This HUVEC-HDF assay was designed to detect chemical suppression of tubulogenesis, i.e. antagonism. To measure tubulogenesis antagonism, HUVEC cells were co-cultured with HDF cells at a 1:3 ratio for 3-days in 10 ng/ml VEGF (i.e., favorable conditions with growth factors), then changed to assay medium containing 10 ng/ml VEGF and ToxCast compounds for an additional 3-day period. […]
# [9] = VALA_TUBHUV_Antagonist_TubuleLength: VALA Sciences human Umbilical Vein Endothelial Tubule Formation (TUBHUV) Antagonism Assay (AID 2284325)
# Method in brief: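 HUVEC–HDF co-culture (1:3) pre-grown 3 days with 10 ng/ml VEGF, then 3 days with compound plus VEGF. Fixed, nuclear and CD31 stained; total tubule length by imaging versus 0.1% DMSO; suramin 100 uM positive control.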
# [10] = VALA_MIGHUV1_ScratchOnly_CellCount: Viability Assessment in the VALA Sciences human Umbilical Vein Endothelial Cell Migration (MIGHUV) Assay, Scratch Wound Inhibited Recovery (AID 2284327)
# Experimental: VALA_MIGHUV1_ScratchOnly is a cell-based, multiplexed assay that uses umbilical vein-derived endothelial cells (HUVEC). Measurements were taken 24 hours after chemical dosing in a 96-well plate.VALA_MIGHUV1_ScratchOnly_CellCount is the one of two assay components measured from the VALA_MIGHUV1_ScratchOnly assay. It is designed to make measurements of viability, a form of viability reporter, as detected with fluorescence intensity signals by HCS Fluorescent Imaging technology. Data from the assay component VALA_MIGHUV1_ScratchOnly_CellCount was analyzed at the endpoint, VALA_MIGHUV1_ScratchOnly_CellCount, in the positive analysis fitting direction relative to DMSO as the negative control and baseline of activity. Using a type of viability reporter, loss-of-signal activity can be used to understand viability. To generalize the intended target to other relatable targets, this assay endpoint is annotated to the cell cycle intended target family, where the subfamily is cell count.
# Cells were seeded on 384-well microplates (day-0) at a density of 9000 cells per well for detection of wound area recovery or 4000 cells per well for detection of beta-catenin (CTNB) immunoreactivity and incubated in Endothelial Cell Growth Medium (CAI, San Diego; catalog 211-500). After 24 hours of culture, the HUVEC plates were scratched using a custom scratch head with the Bravo liquid handling system. […]
smiles,measurement,setting,value
COP(=O)(OC)OC(Br)C(Cl)(Cl)Br (stereo not drawn),outcome,[1],inactive
same,outcome,[2],inactive
same,outcome,[3],inactive
same,outcome,[4],inactive
CCOP(=O)(NC(C)C)Oc1ccc(SC)c(C)c1 (stereo not drawn),outcome,[4],inactive
CCOP(=O)(OCC)Oc1cc(C)nc(C(C)C)n1,outcome,[4],inactive
N#CSCSC#N,outcome,[1],inactive
same,outcome,[2],inactive
same,AC50,[3],19.5 µM (active)
COP(=O)(OC)C(O)C(Cl)(Cl)Cl (stereo not drawn),outcome,[4],inactive
CCOP(=S)(OCC)Oc1cc(C)nc(C(C)C)n1,outcome,[4],inactive
CCOP(=S)(OCC)Oc1ccc([N+](=O)[O-])cc1,outcome,[5],inactive
C=C(C)[C@H]1Cc2c(ccc3c2O[C@@H]2COc4cc(OC)c(OC)cc4[C@@H]2C3=O)O1,outcome,[1],inactive
same,outcome,[2],inactive
same,AC50,[3],30.6 µM (active)
same,AC50,[5],0.01 µM (active)
same,outcome,[4],inactive
CCOP(=S)(OCC)OC(Cl)C(Cl)(Cl)Cl (stereo not drawn),outcome,[4],inactive
C[N+]1(C)CCCCC1,outcome,[4],inactive
CSC1=N[C@@](C)(c2ccccc2)C(=O)N1Nc1ccccc1,outcome,[1],inactive
same,outcome,[2],inactive
same,outcome,[3],inactive
same,outcome,[4],inactive
CCCCSP(=O)(SCCCC)SCCCC,AC50,[4],82.5 µM (active)
CCC(CC)Nc1c([N+](=O)[O-])cc(C)c(C)c1[N+](=O)[O-],outcome,[1],inactive
same,outcome,[2],inactive
same,outcome,[3],inactive
CCOC(=O)CC(SP(=O)(OC)OC)C(=O)OCC (stereo not drawn),outcome,[4],inactive
CC(C)N(C(=O)SCC(Cl)=C(Cl)Cl)C(C)C,outcome,[1],inactive
same,outcome,[2],inactive
same,outcome,[3],inactive
CN1COCN(Cc2cnc(Cl)s2)C1=N[N+](=O)[O-],outcome,[4],inactive
S=C1NCCN1,outcome,[4],inactive
same,outcome,[6],inactive
same,outcome,[7],inactive
C[Si](Cn1cncn1)(c1ccc(F)cc1)c1ccc(F)cc1,outcome,[1],inactive
same,outcome,[2],inactive
same,outcome,[3],inactive
CC[C@H](C)[C@H]1O[C@]2(C=C[C@@H]1C)C[C@@H]1C[C@@H](C/C=C(\C)[C@@H](O[C@H]3C[C@H](OC)[C@@H](O[C@H]4C[C@H](OC)[C@@H](NC)[C@H](C)O4)[C@H](C)O3)[C@@H](C)/C=C/C=C3\CO[C@@H]4[C@H](O)C(C)=C[C@@H](C(=O)O1)[C@]34O)O2,AC50,[1],14.2 µM (active)
same,AC50,[2],10 µM (active)
same,AC50,[3],16.6 µM (active)
same,AC50,[4],18.5 µM (active) and 3.79 µM (active)
CC(=NC#N)N(C)Cc1ccc(Cl)nc1,outcome,[4],inactive
CCCSP(=O)(OCC)SCCC,outcome,[4],inactive
CC1=NNC(=O)N(/N=C/c2cccnc2)C1,outcome,[4],inactive
same,outcome,[8],inactive
same,outcome,[6],inactive
same,outcome,[7],inactive
CCOP(=S)(Oc1cnc(C(C)(C)C)nc1)OC(C)C (stereo not drawn),outcome,[4],inactive
COP(=O)(NC(C)=O)SC (stereo not drawn),outcome,[4],inactive
CON=C(C(=O)OC)c1ccccc1CON=C(C)c1cccc(C(F)(F)F)c1,outcome,[4],inactive
CCOP(=S)(OCC)SCCSCC,outcome,[4],inactive
O=[N+]([O-])c1cc(C(F)(F)F)c(Cl)c([N+](=O)[O-])c1Nc1ncc(C(F)(F)F)cc1Cl,outcome,[9],inactive
same,AC50,[4],21.9 µM (active)
same,outcome,[6],inactive
CN(C)[C@@H]1C(=O)C(C(N)=O)=C(O)[C@@]2(O)C(=O)C3=C(O)c4c(O)cccc4[C@@](C)(O)[C@H]3[C@H](O)[C@@H]12,outcome,[1],inactive
same,outcome,[2],inactive
same,outcome,[3],inactive
same,outcome,[10],inactive
same,outcome,[4],inactive
same,outcome,[8],inactive
same,AC50,[6],90.1 µM (active)
same,AC50,[7],7.49 µM (active)
